Screening data deposited in PubChem BioAssay by several laboratories.
BioA inh – BioA (M. tuberculosis) enzyme inhibition. inhibition, % at 9.99 µM. purified M. tuberculosis BioA enzyme, plate reader. 360,000 tested, 0.096% active; in the data active means inhibition above about 40%
Mtb hypoxia rep – reduces hypoxia-regulated biosensor signal in M. tuberculosis. M. tuberculosis hypoxia-regulated fluorescent reporter, fluorescence. fluorescence inhibition, % (test concentration not listed). 300,000 tested, 0.1% active; in the data active means fluorescence inhibition mostly above about 23%, no sharp cut-off; inactive means mostly below about 17%
Mtb FBA inh – Mtb fructose-bisphosphate aldolase inhibition; purified M. tuberculosis FBA, fluorescence read-out; inhibition, % at 1 µM; 360,000 tested, 2.3% active
Target sequence (P9WQA3 whole entry, looked up): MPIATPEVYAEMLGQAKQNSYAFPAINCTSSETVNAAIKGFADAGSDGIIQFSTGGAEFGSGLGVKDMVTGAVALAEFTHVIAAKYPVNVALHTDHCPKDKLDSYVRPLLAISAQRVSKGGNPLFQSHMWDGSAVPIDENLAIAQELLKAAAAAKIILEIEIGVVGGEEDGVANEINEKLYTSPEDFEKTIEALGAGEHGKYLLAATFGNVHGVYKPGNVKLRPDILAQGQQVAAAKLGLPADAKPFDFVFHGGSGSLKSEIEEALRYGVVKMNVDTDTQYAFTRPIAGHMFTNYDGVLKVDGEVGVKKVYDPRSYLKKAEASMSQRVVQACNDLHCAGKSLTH
GDH-TPI counter-1 – GDH-TPI coupled enzyme inhibition counter-screen. GDH-TPI coupled enzyme counterscreen, NADH absorbance. 360,000 tested, 1.2% active. inhibition, % at 4.8 µM; in the data active means inhibition above about 30%
FadD28 binding – inhibitors of Mycobacterium tuberculosis FadD28 bisubstrate binding; AID 588549; 360,000 tested, 0.22% active; FadD28 bisubstrate probe binding, fluorescence polarization; inhibition, % at 12.5 µM; in the data active means inhibition above about 8.5%, passing the limit was not always enough
Mtb FBA inh conf – Mtb FBA inhibition, confirmed. shares compounds with Mtb FBA inh. purified M. tuberculosis FBA, fluorescence read-out. inhibition, % at 1 µM. 5,600 tested, 78% active
GDH-TPI counter-2 – inhibits GDH-TPI coupling enzymes, flagging Mtb FBA hits; shares compounds with Mtb FBA inh; GDH-TPI coupled enzyme counterscreen, fluorescence; inhibition, % at 1 µM; 5,600 tested, 81% active; AID 652141; in the data active means inhibition above about 10%
GDH-TPI dose – inhibits GDH-TPI coupling enzymes in dose response; shares compounds with Mtb FBA inh; GDH-TPI coupled enzyme assay, fluorescence, artifact counterscreen; IC50, µM; 170 tested, 79% active; call rule not given here
Numbers stand for hits. Rows were chosen to be rich in hits. Some 2.9% of all compounds tested hit in one or more screens of this group. Unless noted, no stated cut-off is given here; in the data, active means inhibition above about 27%; inactive means the rest.

Screening Cc1noc(C)c1NC(=O)N(C)C[C@H]1Oc2ccc(NC(=O)CCC(F)(F)F)cc2CC(=O)N([C@@H](C)CO)C[C@@H]1C returned BioA inh inactive.
CC1=CC=CC2=NC(=O)CC(C)(C(=O)N(CC(=O)NC3CCCC3)c3ccc(F)cc3)N12 (stereo not given) was read as BioA inh inactive, Mtb hypoxia rep inactive, Mtb FBA inh 95, GDH-TPI counter-1 inactive, FadD28 binding inactive, Mtb FBA inh conf active and GDH-TPI counter-2 active.
For Cn1c(=O)c2nc(Cl)c(-c3ccccc3)nc2n(C)c1=O the results were Mtb hypoxia rep inactive, Mtb FBA inh 33, GDH-TPI counter-1 inactive, FadD28 binding inactive, Mtb FBA inh conf 152 and GDH-TPI counter-2 105.
For O=C(Cc1ccccc1)Nc1ccc(-c2nnc(-c3ccco3)o2)cc1 the results were BioA inh inactive, Mtb FBA inh 51, GDH-TPI counter-1 inactive, FadD28 binding inactive, Mtb FBA inh conf active and GDH-TPI counter-2 151.
`O=S(=O)(O)c1cc(O)c2ccc(Nc3ccccc3)cc2c1` gave BioA inh inactive, Mtb hypoxia rep inactive, Mtb FBA inh 35, GDH-TPI counter-1 inactive, FadD28 binding 24, Mtb FBA inh conf inactive and GDH-TPI counter-2 inactive.
For COC(=O)Nc1nnc(-c2ccccc2OC)s1 the results were Mtb hypoxia rep inactive, Mtb FBA inh 66.5, GDH-TPI counter-1 inactive, FadD28 binding inactive, Mtb FBA inh conf inactive, GDH-TPI counter-2 inactive and GDH-TPI dose 3.2.
COc1ccc(C(=O)N/N=C/c2cc3ccccc3[nH]c2=O)cc1 was read as Mtb FBA inh 39.7, GDH-TPI counter-1 50.0, FadD28 binding inactive, Mtb FBA inh conf 126.5 and GDH-TPI counter-2 106.5.
For O=C(NCc1ccco1)c1cc2nc(-c3cccs3)cc(C(F)(F)F)n2n1 the results were BioA inh inactive, Mtb hypoxia rep inactive, Mtb FBA inh 37, GDH-TPI counter-1 inactive, FadD28 binding inactive, Mtb FBA inh conf inactive and GDH-TPI counter-2 inactive.
For Cc1cccn2c(=O)c3cc(C(=O)N4CCC5(CC4)OCCO5)n(C)c3nc12 the results were BioA inh inactive, Mtb hypoxia rep inactive, Mtb FBA inh inactive, GDH-TPI counter-1 inactive and FadD28 binding inactive.
Screening O=C(C(=NO)c1ccccc1)c1ccccc1 returned Mtb hypoxia rep inactive.
Screening CN(C)CC#Cc1ccc([C@@H]2[C@@H](CO)N3CCCCN(S(=O)(=O)c4ccccc4)C[C@@H]23)cc1 returned BioA inh inactive.
`COc1ccccc1S(=O)(=O)N[C@H]1CC[C@H](CC(=O)N2CCCCC2)O[C@H]1CO` gave BioA inh inactive.
For O=C(Nc1ccccc1F)NC1CCN(Cc2nnnn2Cc2ccc(F)cc2)CC1 the results were BioA inh inactive, Mtb hypoxia rep inactive, Mtb FBA inh inactive, GDH-TPI counter-1 inactive and FadD28 binding inactive.
`COc1ccc(-c2cc(C(=O)N3CCC4(CC3)OCCO4)c3ccccc3n2)cc1` gave Mtb hypoxia rep inactive, Mtb FBA inh 110, GDH-TPI counter-1 inactive, FadD28 binding inactive, Mtb FBA inh conf inactive and GDH-TPI counter-2 inactive.
N#CC(C#N)=Cc1cccnc1 was read as Mtb hypoxia rep inactive, Mtb FBA inh inactive, GDH-TPI counter-1 inactive and FadD28 binding inactive.
Screening C[C@H](NC(=O)C[C@H]1CC[C@H](NC(=O)Cc2ccccn2)[C@H](CO)O1)c1ccccc1 returned BioA inh inactive.
`COC(=O)C1=CN(Cc2ccc(C)cc2)C=C(C(=O)OC)C1c1cc(OC)c(OC)c(OC)c1` gave BioA inh inactive, Mtb hypoxia rep inactive, Mtb FBA inh 33, GDH-TPI counter-1 inactive, FadD28 binding inactive, Mtb FBA inh conf 91 and GDH-TPI counter-2 73.
For O=[N+]([O-])c1ccc(-c2ccc(C=Nc3cccc4ccccc34)o2)cc1 the results were BioA inh inactive, Mtb hypoxia rep inactive, Mtb FBA inh 71, GDH-TPI counter-1 33, FadD28 binding inactive, Mtb FBA inh conf inactive, GDH-TPI counter-2 inactive and GDH-TPI dose inactive.
Screening CC(=NNc1cc(C(F)(F)F)ccc1Cl)c1ccccc1O returned Mtb hypoxia rep inactive.
